# Compound activity: PubChem, National Center for Advancing Translational Sciences (NCATS)
# The full list was thinned out, with hits kept by preference.
# ERK EGF block = EGF-driven ERK pathway inhibition; actives 0.41% (n = 130,000); HEK293-V1b, EGF-stimulated phospho-ERK AlphaScreen; AID 1454; Potency, µM (doses to about 11.5 µM), inactives show top-dose activity change, negative = inhibition, most hits filed as inhibitors; active = well fitted inhibition curve with a large enough effect;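 note: plate controls were stimulated vehicle wells for no effect and unstimulated vehicle basal for full effect; nearly all actives have a fitted effect of over 55% in size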
#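 Phospho-ERK1/2 measured by AlphaScreen (SureFire) after 5 min 25 nM EGF stimulation of V1b-expressing HEK293 cells preincubated 30 min at 37C with titrated compounds; data scaled to DMSO and EGF controls, Hill-fitted AC50.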
# Active calls of the source: *; ! = a repeat was not active; [ ] = remark or other dose. Potency is the fitted concentration of half-maximal effect.
SMILES,ERK EGF block
Cc1ccc(NC2=C(NC(=O)c3ccccc3)C(=O)c3ccccc3C2=O)cc1Cl,16µM*
COc1ccc2c(c1)c1ccc3c(c1n2C)C(=O)C=CC3=O,32µM*
CC(C)C1/C(=N/O)CC(c2ccccc2)NC1c1ccccc1 (configuration not stated),-11%[57.5 µM]
Cn1cccc1C(=O)N1CCC2(CCCN(Cc3ccncc3)C2)CC1,-8%
CCSc1ccc(C(=O)Nc2cccc(C)n2)cc1[N+](=O)[O-],-7%
O=C(O)c1ccc(NC2=Nc3cccc4cccc2c34)cc1,4%[57.5 µM]
C/C(=N\Nc1cc(C)nc(NCc2ccccc2)n1)c1cccc([N+](=O)[O-])c1,-7%[57.5 µM]
Cc1ccc(SC[C@H](c2ccccc2)N2CCN(CC(C)C)CCC2=O)cc1,32µM*
O=C(/C=C/c1ccco1)Nc1nc(-c2ccccn2)cs1,1%
COc1cccc([C@@H]2Oc3ccc(OC)cc3C(=O)[C@H]2OC(=O)NCCc2ccc(OC)c(OC)c2)c1,-4%
O=Cc1sc(=O)n(Cc2cccc(C(=O)O)c2)c1Cl,-4%[57.5 µM]
COc1ccc(-c2cc(C(=O)NN)[nH]n2)cc1,1%
COC(=O)[C@@]1(Cc2ccc(OC)cc2)[C@@H]2C(=CC(=O)[C@H]2CC(=O)C(=O)N(C)C)CN1C(=O)c1ccccc1,0%
N[C@@H](Cc1cc(CP(=O)(O)O)cc(-c2ccccc2Cl)c1)C(=O)O,-6%
Cc1noc(C)c1-c1ccc2ncnc(NCc3ccccc3)c2c1,24%
CC1=NN(c2ccccc2)C(=O)/C1=C\c1ccc(Br)s1,28µM*
NC(CCC(=O)N[C@@H](CS)C(=O)NCC(=O)O)C(=O)O (some centres not stated),12%
COc1cccc([C@@H]2Oc3ccc(OC)cc3C[C@H]2OC(=O)NS(=O)(=O)c2ccc(C)cc2)c1,-5%
CC/C=C\C[C@H]1C(=O)CC[C@@H]1CC(=O)O,-2%
COc1cc(OC)c(-c2c3cc(O)c(=O)cc-3oc3cc(O)c(O)cc23)cc1OC,16µM*
COc1ccccc1NS(=O)(=O)c1ccc(OC)c([N+](=O)[O-])c1,1%
COC(=O)N1CCC2(CC1)CN(C(=O)Nc1ccc(OC)cc1)C2,3%
CC(C)C(=O)N1CCN(c2ccc(NC(=O)COc3ccccc3[N+](=O)[O-])cc2)CC1,32µM*
CC1CCN(C2=C(NS(=O)(=O)c3ccc(Cl)cc3)C(=O)c3ccccc3C2=O)CC1,16µM*
CC(C)C[C@@H](CC(=O)N[C@@H](CCCN)CC(=O)N[C@@H]1CCCC[C@H]1C(=O)N[C@H](CC(=O)N[C@@H](CCC(=O)O)CC(=O)O)Cc1c[nH]c2ccccc12)NC(=O)[C@@H]1CNCC[C@H]1N,4%
SMILES,ERK EGF block
CCCN1C(=O)/C(=C/c2ccc(OCC(=O)OCC)cc2)NC1=S,32µM*
CCOC(=O)N1CCc2c(sc(NC(=O)CN3CCN(C)CC3)c2C(=O)Nc2ccccc2)C1,29%
Cc1nc(N2CCOCC2)c2nc(-c3ccccc3)n(CCCN3CCCCC3C)c2n1 (configuration not stated),0%
C=CCOC(=O)N[C@H](/C(C(=O)OC)=C(\C)NCc1ccccc1)c1ccc(C)cc1,1%
CCCn1c(C)nc2c(NCCN(C)C)nc(C)nc21,-6%
CCC1=C2CC[C@H]3C(=O)N(c4ccccc4)C(=O)[C@H]3[C@H]2[C@@]2(Cc3ccccc3)C(=O)N(CC(=O)OC)C(=O)N2C1=O,7%
C=C(C(=O)OCC)C(=O)c1ccccc1,-5%
CCCCCCCc1cc2c(cn1)=C(OC)C(C)(OC(C)=O)C(=O)C=2Cl (configuration not stated),0%
Cc1cccc2cc(/C=N/NC(=O)c3ccncc3)c(Cl)nc12,-3%[57.5 µM]
O=C(Nc1nc2c(s1)CCCC2)c1ccc(S(=O)(=O)N2CCCc3ccccc32)cc1,1%
CO[C@@H](CCO)C[C@H]1O[C@H](C(=O)OC(C)C)CC[C@@H]1C,-1%
O=C(/C=C/c1cccc([N+](=O)[O-])c1)Nc1cc(C(=O)O)cc(C(=O)O)c1,3%
CCOc1ccccc1/C=C/C(=O)c1ccc(Cl)cc1,-9%
COc1ccc(C(=O)N2CCC[C@@]3(CCN(Cc4ccc(C#N)cc4)C3)C2)cc1,-7%
O=C(/C=C/c1ccccc1O)c1ccc(Cl)cc1,40µM*
Cc1cc(/C=C2/C(=O)N(C)C(=S)N2C)ccc1N1CCCC1,25µM*
Cc1c(Cl)c([N+](=O)[O-])nn1CCCC(=O)N(Cc1ccccc1)Cc1ccccc1,3%
COC(CNC(=O)C(C)n1nc(C)c2ccccc21)OC (configuration not stated),3%
Cc1nc2cnc(N(C)C)nc2n(C)c1=O,-13%
C[C@@H]1C(=O)CC2C(C)(C)CCC[C@]2(C)[C@@]1(O)CCc1ccoc1 (some centres not stated),-1%
COc1ccccc1-c1cc(=O)c2cc(O)ccc2o1,-10%
COc1ccc(-c2nn(-c3ccccc3)cc2/C=N/N=C(N)N)cc1OC,25µM*
CCc1c(C)nc2ncnn2c1NC1CCCc2ccccc21 (configuration not stated),5%
CCCn1c(=O)c2[nH]c(-c3ccccc3)nc2n(CCC)c1=O,-13%
CCCCCCCCNC(C)C(O)c1ccc(SC(C)C)cc1 (configuration not stated),35µM*!
SMILES,ERK EGF block
Cc1ccc(O)c(N=Nc2ccc(S(=O)(=O)N3CCOCC3)cc2)c1,9%
CCCC1/C(=N/O)CC(c2ccccc2)NC1c1ccccc1 (configuration not stated),35µM*
O=C1c2cccc3cccc(c23)C(=O)N1CCN1CCN(C(=S)Nc2ccc(Cl)cc2)CC1,8%
COC1=C(OC)C(=O)c2ccccc2C1=O,10%
CN(C)c1ccc(C(=C2C=CC(=[N+](C)C)C=C2)c2ccc(N(C)C)cc2)cc1,13µM*
COc1ccccc1N1C(=O)C2CCC(c3ccccc3)CC2C1=O (configuration not stated),5%
COC(=O)N[C@@H](c1cccc(C)c1)[C@@H](C)[N+](=O)[O-],-4%
COc1ccc(N2C(=O)/C(=C/N(C)C)NC2=S)cc1,2%[57.5 µM]
N=C(N)S/C=C\C(=O)O,-2%
COc1cc(C=C2C(=O)c3ccccc3C2=O)cc(OC)c1,-3%[57.5 µM]
COc1ccc(C(=O)C[n+]2cccc(C)c2C)cc1[N+](=O)[O-],-6%
CCCCCCCc1cc2c(cn1)C(=O)C(C)(OC(C)=O)C(O)=C2Cl (configuration not stated),-11%
COc1ccc(NC(=S)c2ccc(N(C)C)cc2)cc1,-4%
O=C(CN1C(=O)/C(=C/c2ccccc2)SC1=S)NNC(=O)c1ccccc1O,14µM*
Cc1ccc(NC(=O)COC(=O)CN2C(=O)c3ccccc3C2=O)cc1S(=O)(=O)N(C)C,2%
Cc1cc(N/N=C/c2ccc(O)cc2O)nc(-n2nc(C)cc2C)n1,-3%
N#Cc1ccc(CS(=O)(=O)c2ccccc2)cc1,-3%
CN(C)c1ccc(-c2nccc(NCCN3CCOCC3)n2)cc1,18%
Clc1ccc(-c2ncc3ccccn23)cc1,32µM*
O=S(=O)(NC1c2cccc3cccc(c23)C1N1CCNCC1)c1ccc(Cl)cc1 (configuration not stated),1%
C(=N\Nc1nc2ccccc2[nH]1)/c1ccccn1,-5%
Cc1cc(-c2ccccc2)nc2cc(C(=O)NCCCn3ccnc3)nn12,-2%
